This note sets out measurements from PubChem BioAssay (NCATS).

Values joined by “and” are separate entries in the source; they are usually repeats but may differ in a detail not shown here. Identical values can stand only once. Results filed as inconclusive are left out. The source holds several records for some structures; these can differ, active in one and inactive in another. Active and inactive are the calls of the source. Calls follow the shape of the dose curve; as a rule, active = well fitted curve in the direction sought with a large enough effect; inconclusive = small, poorly fitted or top-dose-only effect, or another doubt; inactive = no such curve, though single readings can be large; an effect the other way counts as inactive or inconclusive. Where a SMILES comes first, the peptide text is derived from it. The star is where a group is joined. AMC = Cc1cc(=O)oc2cc(N*)ccc12; Cbz = O=C(OCc1ccccc1)*

Assay [1] concerns the target Calcium and integrin-binding protein 1 (Homo sapiens) (UniProt Q99828). Put plainly: Primary qHTS for Identification of Calcium Integrin Binding Protein 1 (CIB1) Competitor (AID 1508620).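 Also: GST tagged CIB1 binding a fluorescein labelled alphaIIb integrin peptide tracer; top concentration of the series differs between compounds; % is scaled to controls: 0 for no effect and ±100 for the full control effect.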 The method, boiled down:
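Fluorescence polarization competition: CIB1-GST (1 uM final) preincubated with compound 15 min at room temperature, then FITC-labeled alphaIIb peptide (100 nM final) added for another 15 min. Polarization read at Ex 480/Em 540.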

Assay [2] is described as follows: Primary qHTS for inhibitors of nuclear receptor binding SET domain protein 2 (NSD2) in an isogenic RCH-ACV NSD2 p.E1099K mutant (9B) (AID 1645876). Also: nearly all actives have a fitted effect of over 70% in size. Also: potency is read from the fitted curve at half-maximal effect. As to activity change, negative = viability loss: % is scaled to controls: 0 for no effect and ±100 for the full control effect. On the technique in general: Quantitative high-throughput screening tests each substance at several concentrations.
Assay [3] can be described thus: Primary qHTS for inhibitors of nuclear receptor binding SET domain protein 2 (NSD2) in an RCH-ACV wild type WT cells (2C) (AID 1645877). Also: nearly all actives have a fitted effect of over 70% in size. Also: potency is read from the fitted curve at half-maximal effect. As to activity change, negative = cell killing: % is scaled to controls: 0 for no effect and ±100 for the full control effect.
Assay [4] deals with Catechol O-methyltransferase (Homo sapiens) (UniProt P21964). Put plainly: Confirmatory Screen for Target Class Profiling of Small Molecule Inhibitors of Methyltransferases (AID 1745852). As to activity change, negative = inhibition: % is scaled to controls: 0 for no effect and ±100 for the full control effect. The following applies: MTase-Glo luminescence, SAH detection, recombinant enzyme; measured here: COMT max response; stronger effect = lower value.
Chain of Catechol O-methyltransferase (Homo sapiens) (P21964 whole entry, looked up): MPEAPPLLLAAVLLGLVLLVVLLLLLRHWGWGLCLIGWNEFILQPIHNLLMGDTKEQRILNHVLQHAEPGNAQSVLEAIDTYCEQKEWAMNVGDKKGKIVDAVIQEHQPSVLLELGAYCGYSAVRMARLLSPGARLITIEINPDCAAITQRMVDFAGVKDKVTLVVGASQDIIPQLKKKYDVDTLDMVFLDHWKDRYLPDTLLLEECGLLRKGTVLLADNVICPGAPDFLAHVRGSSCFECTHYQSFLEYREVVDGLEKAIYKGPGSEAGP
The target of assay [5] is Guanidinoacetate N-methyltransferase (Homo sapiens) (UniProt Q14353). The description is as above. The following applies: MTase-Glo luminescence, SAH detection, recombinant enzyme; activity change, negative = inhibition: at 57.3 µM (top of the series) unless noted.
Assay [6] deals with Nicotinamide N-methyltransferase (Homo sapiens) (UniProt P40261). Described as above. Conditions: MTase-Glo luminescence, SAH detection, recombinant enzyme; measured here: NNMT max response; stronger effect = lower value.
Chain of Nicotinamide N-methyltransferase (Homo sapiens) (P40261 whole entry, looked up): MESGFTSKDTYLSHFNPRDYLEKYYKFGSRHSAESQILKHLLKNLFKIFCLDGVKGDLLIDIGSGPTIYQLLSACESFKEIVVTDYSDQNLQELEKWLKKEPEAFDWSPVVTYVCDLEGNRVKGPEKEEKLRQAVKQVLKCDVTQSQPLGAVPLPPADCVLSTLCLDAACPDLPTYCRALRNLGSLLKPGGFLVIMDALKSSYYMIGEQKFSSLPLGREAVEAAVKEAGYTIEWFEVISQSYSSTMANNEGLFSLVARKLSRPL
In assay [7] the target is Phenylethanolamine N-methyltransferase (Homo sapiens) (UniProt P11086). The description is as above. The following applies: MTase-Glo luminescence, SAH detection, recombinant enzyme; measured here: PNMT max response; stronger effect = lower value.
Chain of Phenylethanolamine N-methyltransferase (Homo sapiens) (P11086 whole entry, looked up): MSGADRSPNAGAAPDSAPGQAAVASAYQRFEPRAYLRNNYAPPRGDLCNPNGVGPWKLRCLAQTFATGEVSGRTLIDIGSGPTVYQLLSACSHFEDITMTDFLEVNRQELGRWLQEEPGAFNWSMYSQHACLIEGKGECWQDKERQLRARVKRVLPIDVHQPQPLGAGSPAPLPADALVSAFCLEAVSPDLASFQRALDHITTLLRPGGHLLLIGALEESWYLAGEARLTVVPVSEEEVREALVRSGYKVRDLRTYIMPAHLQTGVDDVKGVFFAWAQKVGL

Chain of Calcium and integrin-binding protein 1 (Homo sapiens) (Q99828 whole entry, looked up): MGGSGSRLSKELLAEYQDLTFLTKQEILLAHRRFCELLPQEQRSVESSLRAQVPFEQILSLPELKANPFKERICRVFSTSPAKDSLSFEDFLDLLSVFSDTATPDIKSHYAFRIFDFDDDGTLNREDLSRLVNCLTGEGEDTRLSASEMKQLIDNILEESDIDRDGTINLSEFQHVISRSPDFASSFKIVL

Turning to `O=C(/C=C/N1C[C@@H]2C[C@@H]1CN2c1ccccn1)c1ccccc1O`, the Potency entry in assay [1], in assay [2] and in assay [3] was “inactive” each time.

Turning to `CC(C)N(CCCNC(=O)Nc1ccc(C(C)(C)C)cc1)C[C@H]1O[C@@H](n2ccc3c(N)ncnc32)[C@H](O)[C@@H]1O`, the Potency entry in assay [1] and in assay [2] was “inactive” each time. In addition, the Potency entry in assay [3] is “inactive and 18.6 µM (active)”. Moreover, the activity is -14.9% in assay [4], -18.1% in assay [6] and -18.6% in assay [7]. The activity change, negative = inhibition in assay [5] is -7.92%.

As to `O=C(O)CC(CCc1ccccc1)OC1OC(CO)C(O)C(O)C1O` (centres undefined), the Potency result in assay [1], in assay [2] and in assay [3] was “inactive” in each case. Further, the activity in assay [4] was -76.5%; in assay [6], -1.93%; in assay [7], -2.51%. The activity change, negative = inhibition in assay [5] is -3.69%.

On to `C=C(C(=O)O)[C@H]1C[C@]2(C)C(=O)CC[C@]23O[C@H]1C[C@@H]3C`, for which the Potency entry in assay [1], in assay [2] and in assay [3] was “inactive” each time. Further, the figures for the activity in assay [4], in assay [6] and in assay [7] were -84.1%, -2.06% and -0.38%, respectively. The activity change, negative = inhibition in assay [5] is -1.21%.

Regarding `CC(=O)OC/C(=C/C(=O)O)CC[C@@H]1C(C)=CC(=O)[C@@H]2C(C)(C)CCC[C@@]12C`, the Potency result in assay [1], in assay [2] and in assay [3] was “inactive” each time. Further, the activity was -62.3% in assay [4], -1.14% in assay [6] and -1.13% in assay [7]. In addition, in assay [5], the activity change, negative = inhibition came out at 0%.

On to `C=C[C@H]1[C@H](O[C@@H]2O[C@H](CO)[C@@H](O)[C@H](O)[C@H]2O)OC=C(C(=O)OC)[C@H]1CCO`, for which the Potency entry in assay [1], in assay [2] and in assay [3] was “inactive” throughout. The values for the activity in assay [4], in assay [6] and in assay [7] were -72.1%, -12.2% and -3.1%, respectively. Also, the activity change, negative = inhibition in assay [5] was -3.63%.

With `C=C(C(=O)O)[C@@H]1CC[C@H](C)[C@@H]2CC(=O)C(C)=C2C1`, the Potency result in assay [1], in assay [2] and in assay [3] was “inactive” in each case. Besides, the activity in assay [4] was -63.8%; in assay [6] it was -2.63%; in assay [7] it was -9%. Moreover, in assay [5], the activity change, negative = inhibition was determined as 1.33%.

Consider `O=C(/C=C/c1ccc(O)cc1)OC[C@@]1(O)C=C[C@@H]2C(C(=O)O)=CO[C@@H](O[C@@H]3O[C@H](CO)[C@@H](O)[C@H](O)[C@H]3O)[C@@H]21`, for which the Potency entry in assay [1], in assay [2] and in assay [3] was “inactive” in each case. In addition, the activity in assay [4] was -58.3%; in assay [6] it was -1.35%; in assay [7] it was 0.204%. In addition, in assay [5], the activity change, negative = inhibition is 0.0203% [at 29.8 µM].

Regarding `CC(C)=C1CC2C(CCC2(C)O)C(C)(O)CC1=O` (centres undefined), the Potency result in assay [1], in assay [2] and in assay [3] was “inactive” in each case. Further, the activity in assay [4] was -78.9%; in assay [6], 3.19%; in assay [7], 3.52%. In addition, in assay [5], the activity change, negative = inhibition worked out at 0%.

In the case of `O=c1[nH]ccc2nc(-c3ccc(CN4CCC(c5nc(-c6ccccn6)n[nH]5)CC4)cc3)c(-c3ccccc3)cc12`, the Potency result in assay [1] is “inactive”. Besides, the Potency in assay [2] was 0.0325 µM (active); in assay [3] it was 0.0817 µM (active). For the same compound, the activity is -10.1% in assay [4], -47.8% in assay [6] and -18% in assay [7]. In assay [5], the activity change, negative = inhibition was -7.59%.

`COc1cc(C2Oc3c(OC)cc(/C=C/C(=O)OC4CC(O)(C(=O)O)CC(O)C4O)cc3C2CO)ccc1O` (centres undefined): the Potency entry in assay [1], in assay [2] and in assay [3] was “inactive” in each case. The activity in assay [4] is -71.9%; in assay [6] it was -1.14%; in assay [7] it was -2.58%. Besides, the activity change, negative = inhibition in assay [5] was -2.32% [at 29.8 µM].

On to `C=CC(C)(O)CC/C=C(\C)COC1O[C@H](CO)[C@@H](O)[C@H](O)[C@H]1O` (some centres undefined), for which the Potency result in assay [1], in assay [2] and in assay [3] was “inactive” throughout. For the same compound, the activity was -76.9% in assay [4], -3.25% in assay [6] and -3.19% in assay [7]. Also, the activity change, negative = inhibition in assay [5] was -6.43%.

On to `CC(C)(O)C1CC=C(C(=O)OC[C@H]2O[C@@H](OC(=O)C3=CCC(C(C)(C)O)CC3)[C@H](O)[C@@H](O)[C@@H]2O)CC1` (some centres undefined), for which the Potency entry in assay [1], in assay [2] and in assay [3] was “inactive” each time. The activity in assay [4] is -62.1%; in assay [6], -5.04%; in assay [7], -5.85%. Besides, the activity change, negative = inhibition in assay [5] was -9.84% [at 29.8 µM].

Regarding `CC1=CCC(O)C2(C)CCC3C(C)C(=O)OC3C12` (centres undefined), the Potency result in assay [1], in assay [2] and in assay [3] was “inactive” each time. Moreover, the results for the activity in assay [4], in assay [6] and in assay [7] were -77%, 2.91% and -2.6%, respectively. The activity change, negative = inhibition in assay [5] worked out at 0%.

Take `COc1c2cc(c(O[C@@H]3O[C@H](CO)[C@@H](O)[C@H](O)[C@H]3O)c1OC)CCCCC(O)CCc1ccc(O)c-2c1` (some centres undefined): the Potency result in assay [1], in assay [2] and in assay [3] was “inactive” throughout. The activity in assay [4] is -87.3%; in assay [6], -5.32%; in assay [7] it was -8.72%. Besides, the activity change, negative = inhibition in assay [5] is -7.96% [at 29.8 µM].

Regarding `Cc1cc(=O)oc2cc(NC(=O)[C@H](CCC(=O)O)NC(=O)[C@H](CC(C)C)NC(=O)[C@H](CC(C)C)NC(=O)OCc3ccccc3)ccc12` (Cbz-Leu-Leu-Glu-{AMC}), the Potency result in assay [1], in assay [2] and in assay [3] was “inactive” each time. The activity in assay [4] is -1.08%; in assay [6], -71.3%; in assay [7], -1.44%. The activity change, negative = inhibition in assay [5] was found to be 0%.

Take `COc1cc(C2Oc3c(OC)cc(CCCO)cc3C2CO)ccc1O` (centres undefined): the Potency result in assay [1], in assay [2] and in assay [3] was “inactive” each time. In addition, the activity in assay [4] is -80.9%; in assay [6] it was -9.4%; in assay [7], -8.69%. For the same compound, the activity change, negative = inhibition in assay [5] was -2.79%.

With `CC(C)CC(=O)NCCn1cc(C(=O)O)c(=O)cc1C(O)c1ccccc1` (centres undefined), the Potency entry in assay [1], in assay [2] and in assay [3] was “inactive” throughout.

In the case of `CC1OC(OC2C(OC(=O)[C@]34CCC(C)(C)C[C@H]3C3=CCC5[C@@]6(C)CC[C@H](OC7OC(C(=O)O)C(O)C(O)C7O)C(C)(C)C6CC[C@@]5(C)[C@]3(C)CC4O)OC(CO)C2O)C(O)C(O)C1OC1OCC(O)C(O)C1O` (some centres undefined), in assay [1], the Potency result is “inactive”. Besides, in assay [2], the activity change, negative = viability loss is -7.94% [at 9.23 µM] (inactive). The activity change, negative = cell killing in assay [3] is -12.2% [at 9.23 µM] (inactive). Also, the activity was -87.7% in assay [4], -6.05% in assay [6] and -8.02% in assay [7]. Moreover, the activity change, negative = inhibition in assay [5] was 0% [at 19.1 µM].

Consider `C[C@]1(C2CCCC2)Cc2cc(OCC(=O)O)c(Cl)c(Cl)c2C1=O`, for which the Potency entry in assay [1], in assay [2] and in assay [3] was “inactive” throughout. The activity in assay [4] is -5.66%; in assay [6], -48.2%; in assay [7], -6.93%. Also, the activity change, negative = inhibition in assay [5] is -6.29%.

For `COc1cc(/C=C/C(=O)O[C@H]2[C@@H]3C=CO[C@@H](O[C@@H]4O[C@H](CO)[C@@H](O)[C@H](O)[C@H]4O)[C@@H]3[C@@]3(CO)O[C@@H]23)ccc1O`, the Potency result in assay [1], in assay [2] and in assay [3] was “inactive” each time. The activity was -66.9% in assay [4], 1.36% in assay [6] and -3.15% in assay [7]. Besides, the activity change, negative = inhibition in assay [5] stood at 0% [at 29.8 µM].
